Values joined by “and” are separate entries in the source; they are usually repeats but may differ in a detail not shown here. Identical values can stand only once. About 2,600 (3.8%) of roughly 69,000 compounds were called active. Cut-off read from the data, not from the text of the source: active = activity change below about -70% (passing the limit was not always enough); inconclusive = no clear call, values can overlap the other calls. The entries come from a sample that favours actives as a whole. Some structures have more than one record in an assay (separate samples or runs), and their calls can disagree.

A short description of this assay: inhibitors of Toxoplasma growth in IFN-γ-primed hosts – cell-based, primary screen (AID 1259416).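 Note: host cells are HeLa cells infected with Toxoplasma gondii.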 Conditions: Toxoplasma gondii growth in IFN-gamma-treated host cells; stronger effect = lower value; concentration not given here.
Regarding `CC[N+]1(C)CCCC(OC(=O)C(O)(c2ccccc2)c2ccccc2)C1` (stereo not drawn), the activity change, negative = inhibition was -81.7% (active) and 11.1% (inactive) and 46.8% (inactive).

Take `CCN1CCO[C@@H]2CN(Cc3ccc4ccccc4n3)C[C@H]2C1`: the activity change, negative = inhibition was -44.8% (inactive).

As for `COc1cc([C@@H]2c3cc4c(cc3[C@H](OC(C)=O)[C@H]3COC(=O)[C@H]23)OCO4)cc(OC)c1OC`, the activity change, negative = inhibition is -81.8% (active).

`C=CCNC(=O)c1cn(Cc2ccc(C)o2)cc(C(=O)N2CCCCCCC2)c1=O`: the activity change, negative = inhibition is -1.9% (inactive).

With `CC(NC(=O)c1c(O)c2cccnc2n(Cc2ccccc2)c1=O)c1ccccc1` (stereo not drawn), the activity change, negative = inhibition is -120% (active).

As for `CO[C@@H]1CCN(C(=O)c2ccc(C)cn2)[C@H]2CN(CC3CC3)C[C@@H]12`, the activity change, negative = inhibition was 294% (inactive).

For `Cc1cc(C)cc(NC(=O)c2c(O)c3cccnc3n(Cc3ccccc3)c2=O)c1`, the activity change, negative = inhibition was 135% (inactive).

Consider `CCCCCCCCCCCCCC(=O)O[C@@H]1[C@@H](C)[C@@]2(O)[C@@H](C=C(CO)C[C@]3(O)C(=O)C(C)=C[C@@H]23)[C@@H]2C(C)(C)[C@]12OC(C)=O`, for which the activity change, negative = inhibition was -78.2% (active) and -67.3% (inactive).

On to `CC(C)N1C[C@H]2CN(C(=O)c3cccs3)C[C@@H]2C1`, for which the activity change, negative = inhibition was 13.5% (inactive).

Consider `CCc1cnc(C)nc1N1CCC2(CC1)CN(C)CCN2C`, for which the activity change, negative = inhibition is -5.22% (inactive).

On to `CC(C)c1ccc(NC(=O)c2cc3cccnc3n(Cc3ccc(Cl)cc3)c2=O)cc1`, for which the activity change, negative = inhibition was 70.6% (inactive).

On to `COc1ccc(OC)c(NC(=O)c2cc3cccnc3n(Cc3ccccc3F)c2=O)c1`, for which the activity change, negative = inhibition was 10.9% (inactive).

For the molecule `c1cc(-c2cccc3c2CCNC3)cc(-n2cnnc2)c1`, the activity change, negative = inhibition is -1.55% (inactive).

As for `c1ccc2c(c1)[I+]c1ccccc1-2`, the activity change, negative = inhibition is -75.9% (active) and -69.4% (inactive).

Regarding `C/C=C/c1ccc(C2[C@@H]3CN(S(C)(=O)=O)C[C@H]2N3)cc1` (stereo partly drawn), the activity change, negative = inhibition was 4.19% (inactive).

For the molecule `COc1ccc(NC(=O)c2cc3cccnc3n(Cc3ccc(Cl)cc3)c2=O)c(OC)c1`, the activity change, negative = inhibition was 113% (inactive).

Regarding `CC(C)(Cc1c[nH]c2ccc(Cl)cc12)NCCOc1ccccc1OCC1CC1`, the activity change, negative = inhibition was -75.1% (active) and -81.3% (active).

With `O=C(Nc1cccc(F)c1)N1CC2CNC(C2)C1` (stereo not drawn), the activity change, negative = inhibition was -49% (inactive).

On to `CC(Cc1ccccn1)N(C)Cc1ncc[nH]1` (stereo not drawn), for which the activity change, negative = inhibition is 15.6% (inactive).

Turning to `CN(Cc1ncc[nH]1)C1CCC2(CCNCC2)CC1`, the activity change, negative = inhibition was -23.6% (inactive).

In the case of `CCc1ccc(NC(=O)c2cc3cccnc3n(Cc3ccccc3F)c2=O)cc1`, the activity change, negative = inhibition was 49.4% (inactive).

Regarding `Cc1nc(N2CCCN3CCC[C@H]3C2)c2cnn(C)c2n1`, the activity change, negative = inhibition is 2.34% (inactive).

For `O=C(Nc1ccccc1)c1c(O)c2cccnc2n(Cc2ccccc2)c1=O`, the activity change, negative = inhibition is -29% (inactive).

Consider `COc1ccc(CN2CCCC23CCCN(C(=O)Cc2ccc(Cl)cc2)C3)cc1F` (stereo not drawn), for which the activity change, negative = inhibition is 84.8% (inactive).

As for `CC(=O)O[C@H]1CC[C@@]2(C)C(=CCC3C2CC[C@]2(C)C(=O)CCC32)C1` (stereo partly drawn), the activity change, negative = inhibition was -55.1% (inactive).

For the molecule `CN1CCC2(COCc3cnc(NCc4ccco4)nc32)C1` (stereo not drawn), the activity change, negative = inhibition is -59.4% (inactive).

`COc1ccc2c(c1)C1(CCN(C(=O)C(C)(C)NC(=O)OCc3ccccc3)CC1)CC2CC(=O)O` (stereo not drawn): the activity change, negative = inhibition was 0.749% (inactive).

For `CNC(=O)[C@H]1CC2CN(C(=O)Cc3cccs3)CC2N1C` (stereo partly drawn), the activity change, negative = inhibition is -9.27% (inactive).

For the origin of these results see PubChem BioAssay AID1259416 (Broad Institute, 2018).
